The supplement of paper PMC6518042

Tested on: Pectobacterium parmentieri SCC3193
Assay: DuctApe activity index (growth/respiration on compound as sole nutrient source, blank-subtracted) (activity index (0-3)); higher = stronger utilization of the compound, active = 3 or more
Method: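 Biolog Phenotype Microarray plates PM1, PM2A (carbon), PM3 (nitrogen) and PM4 (phosphorus/sulfur) inoculated with P. parmentieri SCC3193 in M9-C minimal salts medium with Biolog dye A, and read in the OmniLog for 46 h. Each well was tested in triplicate and the experiment was run twice. DuctApe computed a blank-subtracted activity index (AV, 0-3) from the mean curves; growth is positive at AV >= 3 and negative at AV <= 2.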

[1] = nutrient role (plate category): carbon
[2] = nutrient role (plate category): nitrogen
[3] = nutrient role (plate category): phosphate & sulphur

Structure (SMILES)	DuctApe activity index [1]	DuctApe activity index [2]	DuctApe activity index [3]
C[N+](C)(C)CC(O)CC(=O)[O-] (racemic) [D,L-Carnitine]	0 (inactive)		
O=C(CO)CO [Dihydroxyacetone]	1 (inactive)		
CC[C@H](C)[C@H](N)C(=O)O [L-Isoleucine]	0 (inactive)	0 (inactive)	
O=c1[nH]cnc2c1ncn2[C@@H]1O[C@H](CO)[C@@H](O)[C@H]1O [Inosine]	1 (inactive)	0 (inactive)	
CC(=O)N[C@H]1C(O)O[C@H](CO)[C@H](O)[C@@H]1O (stereo partly drawn) [N-Acetyl-D-Galactosamine]	3 (active)	3 (active)	
OC[C@H](O)C(O)[C@@H](O)CO [L-Arabitol]	0 (inactive)		
N[C@@H](CS(=O)(=O)O)C(=O)O [L-Cysteic acid]			1 (inactive)
Cc1c[nH]c(=O)[nH]c1=O [Thymine]		0 (inactive)	
NC(=O)CC[C@H](N)C(=O)O [L-Glutamine]	0 (inactive)	2 (inactive)	
COC(=O)CCC(=O)O [Mono-Methylsuccinate]	2 (inactive)		
OC[C@H]1O[C@H](O[C@H]2[C@H](O)[C@@H](O)[C@@H](O[C@H]3[C@H](O)[C@@H](O)[C@@H](O)O[C@@H]3CO)O[C@@H]2CO)[C@H](O)[C@@H](O)[C@@H]1O [Maltotriose]	3 (active)		
N[C@H](CC(=O)O)C(=O)O [D-Aspartic acid]	3 (active)	2 (inactive)	
NCCC[C@H](N)C(=O)O [L-Ornithine]	0 (inactive)	0 (inactive)	
NCCS(=O)O [Hypotaurine]			1 (inactive)
CC(N)=O [Acetamide]	0 (inactive)	0 (inactive)	
NC(N)=S [Thiourea]			0 (inactive)
C[C@@H](N)C(=O)O [D-Alanine]	0 (inactive)	0 (inactive)	
COC(=O)[C@@H](C)O [D-Lactic acid Methyl Ester]	1 (inactive)		
O=P(O)(O)OC[C@H](O)CO (racemic) [DL-a-Glycerol Phosphate]	3 (active)		1 (inactive)

Structure (SMILES)	DuctApe activity index [1]	DuctApe activity index [2]	DuctApe activity index [3]
O=C(O)[C@H](O)[C@@H](O)C(=O)O [L-Tartaric acid]	0 (inactive)		
CC(=O)N[C@@H]1C(O)O[C@H](CO)[C@@H](O)[C@@H]1O (stereo partly drawn) [N-Acetyl-D-Mannosamine]	0 (inactive)	0 (inactive)	
O=C(O)CCCCCCCCC(=O)O [Sebacic acid]	0 (inactive)		
N[C@H]1C(O)O[C@H](CO)[C@@H](O)[C@@H]1O (stereo partly drawn) [D-Glucosamine]	3 (active)	3 (active)	
O=S(=O)(O)CCO [2-Hydroxyethane Sulfonic acid]			1 (inactive)
O=C1CC[C@@H](C(=O)O)N1 [L-Pyroglutamic acid]	0 (inactive)	0 (inactive)	
CC(C)[C@H](N)C(=O)O [L-Valine]	0 (inactive)	0 (inactive)	
N[C@@H](CCO)C(=O)O [L-Homoserine]	0 (inactive)	0 (inactive)	
OC[C@H]1O[C@H](O[C@H]2O[C@H](CO)[C@@H](O)[C@H](O)[C@H]2O)[C@H](O)[C@@H](O)[C@@H]1O [D-Trehalose]	3 (active)		
O=C(O)Cc1ccc(O)cc1 [p-Hydroxyphenyl Acetic acid]	0 (inactive)		
C[C@H](N)C(=O)NCC(=O)O	0 (inactive)	0 (inactive)	
CC(=O)C(=O)O [Pyruvic acid]	3 (active)		
N=C(N)NCCC[C@H](N)C(=O)O [L-Arginine]	0 (inactive)	0 (inactive)	
NC(=O)[C@H]1O[C@@H](O)[C@H](O)[C@@H](O)[C@@H]1O [Glucuronamide]	0 (inactive)	2 (inactive)	
O=C(O)CC(=O)O [Malonic acid]	0 (inactive)		
CC(=O)N[C@@H](CCC(=O)O)C(=O)O [N-Acetyl-L-Glutamic acid]	0 (inactive)	0 (inactive)	
Cc1cn([C@H]2C[C@H](O)[C@@H](CO)O2)c(=O)[nH]c1=O [Thymidine]	1 (inactive)	0 (inactive)	
NCCCCN [Putrescine]	0 (inactive)	0 (inactive)	
N[C@@H](CO)C(=O)O [L-Serine]	3 (active)	1 (inactive)	
